Bioassay records from PubChem.
ERG Ets-DNA blk – ERG Ets/DNA interaction inhibition. AID 624246. Potency, µM (highest dose often 76.9 µM), for inactives: at the highest dose FP activity, negative = inhibition, usual class: inhibitors. actives 0.028% (n = 370,000). fluorescence polarization, His-ERG Ets domain / labelled DNA; active = well fitted inhibition curve with a large enough effect in the polarisation, with a control signal flat; inconclusive = small, poorly fitted or top-dose-only effect, or effect the other way, or a change in a side signal; inactive = no such curve, though single readings can be large or run the other way; the % refers to the polarisation;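 also: polarization taken with two DNA probes labelled with fluorescein and Texas red; % of control where 0% means no effect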
Target sequence (P11308 whole entry, looked up, the tested form may be a part): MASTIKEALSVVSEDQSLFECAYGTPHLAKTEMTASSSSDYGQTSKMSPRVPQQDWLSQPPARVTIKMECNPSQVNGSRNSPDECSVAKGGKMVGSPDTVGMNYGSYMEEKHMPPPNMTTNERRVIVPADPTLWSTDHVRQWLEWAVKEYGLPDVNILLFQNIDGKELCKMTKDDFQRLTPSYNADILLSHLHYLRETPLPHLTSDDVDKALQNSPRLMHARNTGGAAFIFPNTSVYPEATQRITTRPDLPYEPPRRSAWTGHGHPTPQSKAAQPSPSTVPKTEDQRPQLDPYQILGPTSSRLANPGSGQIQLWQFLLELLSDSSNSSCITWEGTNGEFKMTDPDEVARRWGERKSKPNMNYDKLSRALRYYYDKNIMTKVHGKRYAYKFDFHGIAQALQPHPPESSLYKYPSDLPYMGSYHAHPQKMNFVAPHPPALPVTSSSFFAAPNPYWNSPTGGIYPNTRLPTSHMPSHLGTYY
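His-tagged ERG Ets domain (1 uM in the protein solution; 300mM KCl, 50mM Tris-HCl, 1mM EDTA, 1mM DTT, pH 7.5) received compound, then a probe mix of 5 nM fluorescein-DNA and 100nM Texas-615-DNA. Fluorescence polarization was read for both dyes.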
BLM helicase inh – blocks DNA unwinding by human BLM helicase | P54132 | recombinant BLM DNA unwinding, fluorescence dequenching | Potency, µM (series often up to 56.1 µM), for inactives: top-dose activity change, negative = inhibition, hits mostly inhibitors | actives 0.2% (n = 350,000) | AID 2528;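 also: plate controls were vehicle for no effect and no enzyme for full effect; nearly all actives have a fitted effect of over 35% in size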
RECQ1 inh-1 – RECQ1 (human) helicase inhibition; RECQ1 DNA unwinding, red fluorescence kinetic read; Potency, µM (highest dose often 57.3 µM), inactives show at the highest dose activity, negative = inhibition, usual class: inhibitors; actives 0.54% (n = 240,000); AID 2549;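 also: plate controls were vehicle for no effect and no enzyme for full effect; nearly all actives have a fitted effect of over 30% in size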
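RECQ1T1 50 nM; forked duplex (20 bp + 30-nt ss tails) 200 nM, ATP 2 mM final; pH 8.0, 2 mM MgCl2, 2.5 ug/ml poly(dI-dC); 15 min compound preincubation; discontinuous kinetic read over 2 h at RT.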
RGS12 GoLoco inh – blocks human Gai1 binding to RGS12 GoLoco peptide, red readout; P63096; Gai1:RGS12 GoLoco peptide FP, rhodamine, 10 min; Potency, µM (doses to about 61.6 µM), without a hit: at the top dose activity, negative = inhibition, usual class: inhibitors; actives 0.44% (n = 230,000); AID 880; active = well fitted inhibition curve with a large enough effect, not every such curve was filed as active; inactive = no such curve, though single readings can be large or run the other way; also: % is scaled to controls: 0 for no effect and ±100 for the full control effect; nearly all actives have a fitted effect of over 30% in size
TRb SRC2 PPI – TRbeta-SRC2 interaction inhibition; actives 0.065% (n = 280,000); P10828; TRbeta-SRC2 peptide binding, fluorescence polarization; receptor liganded with 1 µM T3; Potency, µM (titrated, usually from 106 µM), without a hit: at the highest dose activity change, negative = inhibition, usual class: inhibitors;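 also: plate controls were bound peptide for no effect and peptide without receptor for full effect; nearly all actives have a fitted effect of over 50% in size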
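Each compound concentration gave % activity, normalized to unbound and bound Texas Red SRC2 controls, from polarization read after 5 hr ambient incubation with T3-loaded human TRb LBD.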
TexasRed fluor – Texas Red fluorescence interference in TRb-SRC2 counter-screen; actives 0.29% (n = 280,000); TRb/SRC2 Texas Red total fluorescence interference; Potency, µM (highest dose often 106 µM), without a hit: at the highest dose fluorescence change, negative = quenching; AID 1479; active = well fitted curve in either direction with a large enough effect; inconclusive = small, poorly fitted or top-dose-only effect; also: % is scaled to controls: 0 for no effect and ±100 for the full control effect
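Flags fluorescent or light-absorbing compounds by total fluorescence, S + 2P, at 555 nm excitation and 632 nm emission. Mixture: 20 nM Texas Red SRC2 peptide, 0.6 uM human TRb LBD, 1 uM T3, 5% DMSO; compound exposure 5 h at ambient temperature.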
RECQ1 inh-2 – blocks human RECQ1 DNA unwinding | actives 15% (n = 1,100) | Potency, µM (top dose mostly 119 µM), for inactives: at the highest dose activity, negative = inhibition, most hits filed as inhibitors | recombinant RECQ1 DNA unwinding, red fluorescence | shares compounds with RECQ1 inh-1; also: % is scaled to controls: 0 for no effect and ±100 for the full control effect; nearly all actives have a fitted effect of over 50% in size
The depositor's hits bear a star; i = inactive; ? = inconclusive; . = no result given; [ ] = remark or other dose. Most compounds without a hit are left out; they make up all but 0.71% or so of the library. Unless noted, calls follow the shape of the dose curve; as a rule, active = well fitted curve in the direction sought with a large enough effect; inconclusive = small, poorly fitted or top-dose-only effect, or another doubt; inactive = no such curve, though single readings can be large; an effect the other way counts as inactive or inconclusive. Potency is read from the fitted curve at half-maximal effect.

SMILES	ERG Ets-DNA blk	BLM helicase inh	RECQ1 inh-1	RGS12 GoLoco inh	TRb SRC2 PPI	TexasRed fluor	RECQ1 inh-2
CCOc1ccc(N(C(=O)c2ccc(C)cc2)S(=O)(=O)c2ccc3c(c2)n(C)c(=O)n3C)cc1	10%	-23%	.	.	3%	-1%	.
CCCCCCC(=O)O	1%	.	-1%	1%	-8%	-1%	.
Cc1cc(-c2ccc(N=Nc3c(S(=O)(=O)O)cc4cc(S(=O)(=O)O)cc(N)c4c3O)c(C)c2)ccc1N=Nc1c(S(=O)(=O)O)cc2cc(S(=O)(=O)O)cc(N)c2c1O	.	-83%	.	.	.	.	.
O=C(O)c1cccc(-n2cccc2C=C2C(=O)c3ccccc3C2=O)c1	6%	-5%	-18%	20%	6%	-10%	.
O=C(O)Cn1cccc1C(=O)c1ccccc1	7%	-7%	?	14%	-2%	-1%	2%
C#CCCCO/N=C1/C[C@@H](O)[C@@H](O)[C@@H]2[C@@H]3C(=O)N(C(C)(C)C)C(=O)[C@H]3CC[C@H]12	.	-12%[12.4 µM]	i[11.5 µM]	.	-1%[11.2 µM]	-20%[11.2 µM]	.
C/C=C\C=C/C(=O)Nc1cccc(C2=NOC3(C2)C[C@@H](C(N)=O)N(C(=O)/C=C/CC)C3)c1 (some centres not stated)	5%	-6%	i	-20%	-7%	-3%	.
Oc1ccc(Br)cc1C=Nc1ccc(Cl)cc1	-3%	0%	-7%	-1%	-4%	-1%	.
COc1ccc(C2CC(c3ccccc3)=NN2C(=O)COC(=O)c2cccnc2Cl)cc1 (configuration not stated)	1%	-11%	-14%	-3%	-2%	-7%	.
C1CCC2(CCCCO2)OC1	.	.	.	.	-4%[201 µM]	-1%[201 µM]	.
O=C(O)c1cc(Cl)c2c(c1)[C@@H]1C=CC[C@@H]1[C@H](c1ccc(S(=O)(=O)N3CCOCC3)cc1)N2	32%	-6%	2%	-13%	8%	2%	.
C=C[Si](C)(C)O[Si](C)(C)C=C	.	.	.	.	3%[201 µM]	-3%[201 µM]	.
Cc1cccc(-n2c3c(cc(-c4nc(-c5ccc(Cl)cc5)cs4)c2=O)C(=O)CC(C)(C)C3)c1	-7%	-2%	.	.	-1%	-12%	.
O=C(O)c1c2c(nc3ccccc13)/C(=C/c1ccc(O)cc1)CC2	-2%	-9%	28µM*	2%	-1%	-4%	?
